High-throughput results: PubChem BioAssay, several laboratories
TWEAK-Fn14 inh: inhibitors of TWEAK-Fn14 interaction signaling | TWEAK-stimulated Fn14 reporter cells, luciferase luminescence, 8 h | inhibition, % at 10 µM | 360,000 compounds, 2% hits; in the data active = inhibition above about 50%
HSP90 inh: blocks HSP90-mediated luciferase refolding in reticulocyte lysate; 290,000 compounds, 0.91% hits; Rabbit reticulocyte lysate, luciferase refolding luminescence, 3 h; AID 1789; inhibition, % at 5.6 µM;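 active = inhibition above the screen-wide mean plus 3 SD, computed separately per campaign, cut at about 16% in these data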;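 note: 0% = DMSO wells and 100% = 60 µM geldanamycin wells; inhibitors lower the luminescence because luciferase stays unfolded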
TROY signal inh: inhibitors of TROY-dependent NF-kB signaling | 360,000 compounds, 0.98% hits | inhibition, % at 10 µM | Q293 LMP1-TROYcd NF-kB luciferase reporter, 4 h | AID 1347056;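 active = compounds whose plate-normalised and pattern-corrected inhibition of the luciferase reporter signal at the single screening dose is 50% or more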
HSF1 inh: HSF1 inhibition | activity change, negative = inhibition, % at 7.5 µM (by protocol) | NIH3T3-HGL HSE-luciferase, MG132-induced, luminescence 8 h; stronger effect = lower value | AID 2098 | 300,000 compounds, 0.77% hits;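 active = more than half of replicate wells show activity change below -50%, luminescence cut by over half; inconclusive = some wells, but at most half, below -50%; inactive = no replicate well below -50%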;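 note: luciferase reports HSF-1 transcriptional activity via heat shock element; 0% = median of DMSO wells and -100% = zero luminescence signal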
LMP1 NFkB inh: Epstein-Barr LMP1 NF-kappaB reporter inhibition; 350,000 compounds, 0.69% hits; inhibition, % at 12.5 µM; LMP1-induced NF-kappaB luciferase reporter cells, luminescence; in the data active = inhibition above about 41%; inconclusive = no clear call, values can overlap the other calls;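 note: 0% = neutral control wells and 100% = reference inhibitor control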
HSF-1 act: increases HSF-1 driven luciferase reporter signal. NIH3T3-HGL HSF-1 luciferase reporter, MG132, 8 h; 100% = twice DMSO control signal. activation, % at 9 µM. 300,000 compounds, 1.7% hits;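 active = mean replicate activation of at least 50% with a set share of replicates each reaching 50%; inconclusive = only one of those two conditions met; inactive = mean below 50% and too few replicates reaching it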;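 note: 0% = median of the neutral control wells and 100% = twice that signal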
HSP90 inh confirm: confirmation of HSP90 inhibitors; shares compounds with HSP90 inh; rabbit reticulocyte lysate, luciferase refolding luminescence, 3 h; inhibition, % at 5.9 µM; 2,300 compounds, 64% hits; AID 1846; in the data active = inhibition above about 18%;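 note: 0% = vehicle wells and 100% = reference inhibitor wells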
FLuc counter: firefly luciferase inhibition, HSP90 counter-screen. shares compounds with HSP90 inh. purified native firefly luciferase, luminescence. inhibition, % at 5.9 µM. 2,300 compounds, 48% hits. AID 1847;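 active = inhibition above the mean inhibition of all tested sample wells plus 3 SD, cut at about 10% in these data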;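 note: 0% = DMSO with luciferase and 100% = wells lacking luciferase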
Target sequence (P08659 whole entry, looked up): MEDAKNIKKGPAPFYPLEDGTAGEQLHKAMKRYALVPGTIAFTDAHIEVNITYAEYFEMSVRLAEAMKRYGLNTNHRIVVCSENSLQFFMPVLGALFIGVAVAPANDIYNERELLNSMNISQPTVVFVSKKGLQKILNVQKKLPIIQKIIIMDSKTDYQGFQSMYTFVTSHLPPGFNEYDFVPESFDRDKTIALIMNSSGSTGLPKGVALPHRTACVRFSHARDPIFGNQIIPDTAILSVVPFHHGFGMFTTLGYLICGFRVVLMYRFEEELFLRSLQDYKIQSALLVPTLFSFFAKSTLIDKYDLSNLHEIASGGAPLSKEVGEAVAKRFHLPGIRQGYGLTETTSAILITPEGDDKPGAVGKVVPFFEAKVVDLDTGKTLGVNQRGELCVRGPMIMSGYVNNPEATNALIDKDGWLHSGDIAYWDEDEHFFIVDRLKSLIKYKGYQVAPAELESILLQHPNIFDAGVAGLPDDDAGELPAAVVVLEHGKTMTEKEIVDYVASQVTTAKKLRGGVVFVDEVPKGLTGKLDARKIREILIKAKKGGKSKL
* = called active by the depositor; u = inconclusive; x = not tested or not shown. Compounds with a hit are over-represented: about 4.7% of the library has one in this group of screens.

SMILES | TWEAK-Fn14 inh | HSP90 inh | TROY signal inh | HSF1 inh | LMP1 NFkB inh | HSF-1 act | HSP90 inh confirm | FLuc counter
O=C(CN1CCN(CC(=O)Nc2ccc3c(c2)OC2(CCCCC2)O3)CC1)Nc1cccc(F)c1 | 27 | x | 14 | x | 0 | x | x | x
Cc1cccc(CN(Nc2ccccc2)c2ccccc2)n1 | -1 | x | -26 | x | -9 | x | x | x
C=CCn1c(NC(=O)c2ccccc2Cl)c(C#N)c2nc3ccccc3nc21 | 13 | 49* | 66* | 11 | 5 | 7 | 12 | 0
CCOC(=O)C1(C)CCCN(C(=O)c2cccc(C(F)(F)F)c2)C1 (stereo not given) | 1 | x | -9 | x | x | x | x | x
COc1ccc(OC(C)C(=O)Nc2cccc(OC)c2)cc1 (stereo not given) | 17 | 17* | 12 | -5 | -5 | 6 | -8 | -8
COc1ccc(CCN2CC(C(=O)NCc3cn(C)nc3C)CCC2=O)cc1 (stereo not given) | -21 | x | 7 | x | -3 | x | x | x
O=C(O)CCCCCn1c(SCC(=O)N2CCCC2)nc2ccsc2c1=O | 7 | 64* | -5 | 2 | -1 | -1 | 5 | -4
CC(=O)CSc1ccc(-c2nc3ccccc3[nH]2)cn1 | 69* | 24* | 15 | 13 | 6 | 35 | 46* | 2
CCCN1Cc2cccc(C(=O)N3CCN(c4ccccc4)CC3)c2C1=O | -1 | 0 | 3 | 1 | -12 | -6 | x | x
CC(=NC1CCCC1)c1c(C)[nH]n(-c2nc3ccccc3s2)c1=O | 42 | 19* | 42 | -29 | -33 | -43 | 19* | 1
CC(C)c1ccc(CN2CCC2(C)C(=O)Nc2cccc(Oc3ccccc3)c2)cc1 (stereo not given) | 15 | x | -19 | x | x | x | x | x
CS(=O)(=O)c1ccc2nc(NC(=O)Nc3ccccc3F)sc2c1 | 4 | 18* | -45 | 11 | -34 | 30 | 18* | -2
O=C(/C=C/[C@H]1O[C@@H](n2ccc(=O)[nH]c2=O)[C@H](O)[C@@H]1O)NCCN1CCCCC1 | 7 | x | 10 | x | x | x | x | x
Cc1ccc(-c2cn(-c3ccccc3)c(=S)[nH]2)cc1C | 68* | 19* | 50 | -61* | -37 | -69 | 27* | 15*
CCN(C=NC1=NN(c2cccc(C(F)(F)F)c2)CC1)CC | -35 | 22* | -15 | 5 | -3 | 23 | -1 | -11
O=C(Nc1ccc(N2CCCCC2)c(Cl)c1)c1cccnc1 | -111 | 0 | -66 | 9 | -14 | 24 | x | x
COc1cccc(C(=O)Nc2ccc3ccccc3c2)c1 | 63* | 18* | 17 | 11 | -4 | 18 | 46* | 37*
COc1ccc(-c2nc3c(n2O)CCc2c-3no[n+]2[O-])cc1 | -3 | 37* | -14 | -25 | -26 | -17 | 2 | -8
CC(=O)Nc1cccc(-c2ccnc3c2CC(C)(C(=O)NCc2ccncc2)O3)c1 (stereo not given) | 14 | x | 4 | x | x | x | x | x
COC(=O)c1ccc2nc(NC(=O)C3CC3)sc2c1 | -3 | 39* | -20 | 19 | -25 | 28 | 57* | -20
Cn1cc(-c2csc(C(O)c3ccccc3)n2)cn1 (stereo not given) | 1 | x | -2 | x | x | x | x | x
COc1ccc(OC)c(-c2nnc3n2N=C(c2ccc(OC)c(OCC4CC4)c2)CS3)c1 | 17 | x | 48 | x | 26 | x | x | x
c1csc(-c2nc(CN3CCSCC3)cs2)c1 | 60* | 27* | 15 | 4 | 30 | 35 | 55* | 31*
CCc1ccc(CCC(=O)N2CCN(S(=O)(=O)c3ccc(Br)cc3)CC2)cc1 | 0 | x | 4 | x | -11 | x | x | x
C[C@@H](C(=O)Nc1ccc2c(c1)OCCO2)n1c(=O)[nH]c2ccccc2c1=O | 94* | 54* | 84* | -77* | 43* | -81 | 66* | 69*
SMILES | TWEAK-Fn14 inh | HSP90 inh | TROY signal inh | HSF1 inh | LMP1 NFkB inh | HSF-1 act | HSP90 inh confirm | FLuc counter
Cc1cc(COc2ccccc2)oc1C(=O)O | 90* | 69* | 58* | -7 | -30 | -30 | 84* | 50*
CC(=O)N(C)c1ccc(N=Nc2c(C)[nH]n(C(N)=S)c2=O)cc1 | 44 | 20* | 29 | 16 | -8 | 53* | 9 | -15
O=C(O)c1cccc(-c2nnn(Cc3ccccc3)n2)c1 | -13 | 29* | -54 | 3 | -12 | -12 | 35* | 41*
COc1cc(/C=C2\C(=O)N(CCC#N)N=C2C)c(Br)cc1OC(C)C | 17 | 18* | 20 | 3 | 4 | 9 | 2 | 4
Cc1ccc(C(=O)NCc2ccco2)cc1S(=O)(=O)N1CCCCC1 | 13 | 2 | -9 | -3 | 6 | 4 | x | x
C=CCSc1nnc(-c2cccc3ccccc23)o1 | -5 | x | -5 | x | -6 | x | x | x
O=C1N/C(=N\S(=O)(=O)c2ccccc2)S/C1=C\c1cc([N+](=O)[O-])ccc1O | 2 | 54* | -10 | -6 | 3 | 7 | -2 | 1
CCOC(=O)[C@]12CCCC=C1N(Cc1ccco1)C(=O)[C@H](CC(=O)NCc1ccccc1)C2 | -3 | x | -25 | x | x | x | x | x
Cc1ccccc1CSc1nnc(-c2cccs2)n1Cc1ccco1 | 0 | 0 | -7 | 4 | 2 | 11 | x | x
COc1cc(/C=N/NS(=O)(=O)c2ccc(C)cc2)ccc1OCc1ccc(C(=O)O)cc1 | -13 | 65* | -70 | -75* | 61* | -78 | -3 | -11
CCOC(=O)c1ccc2[nH]c3c(c2c1)CCCC3O (stereo not given) | -7 | -3 | 4 | 10 | 5 | 20 | x | x
O=C(O)C1CC=CCC1C(=O)Nc1ccc2c(c1)OCCO2 (stereo not given) | 79* | 38* | 59* | -62* | 3 | -68 | 1 | 8
CCCCCn1c(N)c(C#N)c2nc3ccccc3nc21 | 26 | 1 | 26 | 19 | -5 | 11 | x | x
CN(C)C(=O)CCc1nc(-c2ccc(C(C)(C)C)cc2)no1 | -14 | 20* | -31 | 5 | -10 | 28 | 27* | 0
Cc1cc(C(=O)Nc2ccc3c(c2)OCCO3)ccc1[N+](=O)[O-] | 62* | 28* | 26 | 5 | 4 | 25 | 59* | 51*
O=C(Nc1cccc(C(F)(F)F)c1)c1ccc2sc([C@@H]3O[C@H](CO)[C@H](O)[C@H](O)[C@H]3O)nc2c1 | -6 | x | -23 | x | x | x | x | x
CCCCn1c(NC(C)=O)c(C#N)c2nc3ccccc3nc21 | -1 | 24* | 12 | 0 | -12 | 5 | 3 | -2
Nn1c(-c2ccc(F)cc2)nc2ccccc2c1=O | 25 | 1 | -2 | -3 | -2 | -22 | x | x
CN(c1ccc(F)cc1)S(=O)(=O)c1ccc(Cl)c(C(=O)NCC(c2ccco2)N2CCCCC2)c1 (stereo not given) | 3 | x | -19 | x | 20 | x | x | x
Cc1ccc(S(=O)(=O)NC(=O)C2(C)CCN2C(=O)c2cccc(F)c2)nc1 (stereo not given) | -4 | x | 0 | x | x | x | x | x
C#CCOc1c(Br)cc(/C=C2/C(=O)ON=C2C)cc1OCC | 5 | 0 | -3 | -30 | 4 | -46 | x | x
